In PubChem BioAssay AID1645838 (ICCB-Longwood Screening Facility, Harvard Medical School, 2021):
Out of some 2,000 compounds screened, about 100 (5%) were called active. The sample holds actives, similar compounds and a random draw of the others, so the mix is not that of the screen. Cut-off read from the data, not from the text of the source: active = z-score above about 2; inactive = the rest.

Assay: modulators of mitochondrial supercomplex assembly, cell-based, luminescence, Hoechst nuclei count (AID 1645838);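 note: control cybrid cells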;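 for z-score: higher means more mitochondrial supercomplex formation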
Settings: Cells, luminescence/Hoechst cell count ratio, supercomplex reporter; for z-score: stronger effect = higher value; for cell count: measured here: cell number, Hoechst nuclei count
[1] = library stock concentration (final well concentration not given) 46 uM
[2] = library stock concentration (final well concentration not given) 278 uM
[3] = library stock concentration (final well concentration not given) 1.67 mM
[4] = library stock concentration (final well concentration not given) 10 mM
[5] = library stock concentration (final well concentration not given) 80 uM
[6] = library stock concentration (final well concentration not given) 400 uM
[7] = library stock concentration (final well concentration not given) 2 mM

## CC(C(=O)Nc1cccc(N=Cc2c(O)ccc3ccccc23)c1)c1ccccc1 (stereo not given)
  z-score: -0.78 (inactive)
  cell count: 5730

## COc1ccccc1Oc1c(NS(=O)(=O)c2ccc(C)cn2)nc(-c2ccncc2)nc1OC
[1]
  z-score: -0.0599 (inactive)
  cell count: 7280
[2]
  z-score: -0.113 (inactive)
  cell count: 6760
[3]
  z-score: 0.0903 (inactive)
  cell count: 7600
[4]
  z-score: 0.0187 (inactive)
  cell count: 7550

## CCCCCCCCCCCCCCCC(=O)OC[C@H](COP(=O)([O-])OCC[N+](C)(C)C)OC(=O)CCCCCCCC(=O)/C=C/C(=O)O
  z-score: -0.738 (inactive)
  cell count: 5950

## CCCCC[C@H](O)/C=C/[C@@H]1[C@H](C/C=C\CCCC(=O)O)[C@@H](O)C[C@H]1O
  z-score: -0.418 (inactive)
  cell count: 5540

## Cc1cc(Nc2cc(NC(=O)c3c(Cl)cccc3Cl)ccn2)nc(N)n1
Library stock 10 mM
  outcome: inactive
[1]
  z-score: -0.552 (inactive)
  cell count: 7000
[2]
  z-score: 2.25 (active)
  cell count: 3680
[3]
  z-score: 7.34 (active)
  cell count: 1560

## O=C(Nc1ccc(S(=O)(=O)Nc2ccccc2Cl)c(Cl)c1)c1ccccn1
[5]
  z-score: -0.0523 (inactive)
  cell count: 5940
[6]
  z-score: 0.247 (inactive)
  cell count: 5620
[7]
  z-score: 0.0843 (inactive)
  cell count: 5480
[4]
  z-score: -0.408 (inactive)
  cell count: 5970

## Cc1cc(Nc2ccc(NC(=O)c3ccc(Nc4ccnc5ccccc45)cc3)cc2)nc(N)n1
Library stock 10 mM
  outcome: inactive; censored for cell count
[5]
  z-score: -0.573 (inactive)
  cell count: 6440
[6]
  z-score: -0.616 (inactive)
  cell count: 6580
[7]
  z-score: -0.871 (inactive)
  cell count: 6140

## COc1ccc(C(=O)C(=O)c2ccccc2)cc1
[1]
  z-score: -0.147 (inactive)
  cell count: 5340
[2]
  z-score: -0.127 (inactive)
  cell count: 4770
[3]
  z-score: -0.0906 (inactive)
  cell count: 4920
[4]
  z-score: -0.261 (inactive)
  cell count: 4940

## CCCCCCCCCCCCCCCC(=O)SCCOP(=O)([O-])OCC[N+](C)(C)C
  z-score: 0.0631 (inactive)
  cell count: 5610

## COc1cc(C(=O)N2CCC(N3CCN(C)CC3)CC2)ccc1Nc1ncc2c(n1)N(C)c1ccccc1C(=O)N2C
[5]
  z-score: -0.05 (inactive)
  cell count: 4870
[6]
  z-score: 0.293 (inactive)
  cell count: 4880
[7]
  z-score: 2.34 (active)
  cell count: 4160
[4]
  z-score: 4.4 (active)
  cell count: 3320

## CCC1C(=O)N(C)c2cnc(Nc3ccc(C(=O)NC4CCN(C)CC4)cc3OC)nc2N1C1CCCC1 (stereo not given)
Library stock 80 µM
  outcome: inactive; censored for cell count
Library stock 400 µM
  outcome: inactive; censored for cell count
Library stock 2 mM
  outcome: inactive; censored for cell count
Library stock 10 mM
  outcome: inactive; censored for cell count

## COc1cc(C(=O)NC2CCN(C)CC2)ccc1Nc1ncc2c(n1)N(C1CCCC1)C(C)CC(=O)N2C (stereo not given)
Library stock 10 mM
  outcome: inactive; censored for cell count
[5]
  z-score: -0.18 (inactive)
  cell count: 4460
[6]
  z-score: -0.538 (inactive)
  cell count: 4710
[7]
  z-score: -0.076 (inactive)
  cell count: 4310

## CCCCC[C@@H](O)/C=C/[C@@H]1[C@H](C/C=C\CCCC(=O)O)[C@@H](O)C[C@H]1O
  z-score: -0.594 (inactive)
  cell count: 5750

## COCCOc1ccc2c(c1)ncn2-c1ccc2cccc(N3CCC(N)CC3)c2n1
Library stock 10 mM
  outcome: inactive; censored for cell count
[5]
  z-score: 1.84 (inactive)
  cell count: 4940
[6]
  z-score: 2.21 (active)
  cell count: 5070
[7]
  z-score: 2.12 (active)
  cell count: 4020

## CCCCC[C@H](O)CC[C@@H]1[C@@H](C/C=C\CCCC(=O)O)[C@@H](O)C[C@H]1O
  z-score: -1.49 (inactive)
  cell count: 6030

## CCCCC[C@H](O)/C=C/[C@@H]1[C@H](CCCCCCC(=O)O)[C@@H](O)C[C@H]1O
  z-score: 0.0726 (inactive)
  cell count: 4940

## CCN(CC)c1ccc(C2=C(Cl)C(=O)c3ncccc3C2=O)cc1
  z-score: -0.697 (inactive)
  cell count: 3780

## Cc1cc(N2CCOCC2)ccc1Nc1nc(NC2CCCCC2)c2[nH]cnc2n1
[1]
  z-score: -0.914 (inactive)
  cell count: 7450
[2]
  z-score: -0.363 (inactive)
  cell count: 5730
[3]
  z-score: 3.33 (active)
  cell count: 2040
[4]
  z-score: 3.68 (active)
  cell count: 2130

## c1ccc2c(Oc3nc(Nc4ccc(N5CCOCC5)cc4)c4ncn(C5CCCCC5)c4n3)cccc2c1
  z-score: -0.437 (inactive)
  cell count: 5560

## c1nc2nc(Nc3ccc(N4CCOCC4)cc3)nc(NC3CCCCC3)c2[nH]1
Library stock 2 mM
  outcome: inactive; censored for cell count
Library stock 10 mM
  outcome: inactive; censored for cell count
[5]
  z-score: -0.0131 (inactive)
  cell count: 4690
[6]
  z-score: 1.19 (inactive)
  cell count: 2200

## NC(N)=NN=Cc1ccc(Cl)c(Cl)c1
[5]
  z-score: -0.108 (inactive)
  cell count: 5310
[6]
  z-score: 0.196 (inactive)
  cell count: 4750
[7]
  z-score: -0.953 (inactive)
  cell count: 4910
[4]
  z-score: -0.658 (inactive)
  cell count: 4260

## CCCCC[C@H](O)/C=C/[C@H]1[C@H](O)CC(=O)[C@@H]1CCCCCCC(=O)NCCO
  z-score: 0.115 (inactive)
  cell count: 5420

## NC1=NC(=O)/C(=C/c2ccc(O)cc2)S1
  z-score: 0.333 (inactive)
  cell count: 5020

## CCCCCCCC/C=C\CCCCCCCC(=O)OCC(O)COP(=O)(O)O (stereo not given)
  z-score: -0.58 (inactive)
  cell count: 5650

## O=C(O)CCC/C=C\C[C@@H]1[C@@H](/C=C/[C@@H](O)COc2cccc(C(F)(F)F)c2)[C@H](O)C[C@@H]1O
  z-score: -0.654 (inactive)
  cell count: 5730

## Cc1ccc(COC(=O)N2CCC(CNc3ncccn3)C(F)C2)cc1 (stereo not given)
[5]
  z-score: -0.136 (inactive)
  cell count: 5400
[6]
  z-score: 0.087 (inactive)
  cell count: 5130
[7]
  z-score: -0.148 (inactive)
  cell count: 5140
[4]
  z-score: -0.243 (inactive)
  cell count: 5210
